The values that follow come from PubChem BioAssay (NCATS).

Inconclusive results are not listed. The source made the active and inactive calls. The call rests on the fitted dose curve; in most records, active means well fitted curve in the direction sought with a large enough effect; inconclusive means small, poorly fitted or top-dose-only effect, or another doubt; inactive means no such curve, though single readings can be large; an effect the other way counts as inactive or inconclusive.

Assay [1] concerns Nanoluciferase (engineered Oplophorus gracilirostris luciferase). The experiment in a line: Primary Nanoluciferase (NLuc) qHTS assay for identification of artifact compounds. (AID 1845222).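 Further: NLuc secreted into diluted conditioned medium of S16 cells.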 Summed up:
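S16 cell supernatant NLuc, 1:55; cpds qHTS; 15 min RT dark; Nano-Glo substrate 1:100, 5 min; luminescence; Hill fit of % inhibition.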

The nature of assay [2]: Primary redox qHTS assay for identification of artifact compounds. (AID 1845223). Summed up: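 Redox-cycling detection via DTT (250 uM final) oxidation coupled to Amplex Red (25 uM)/HRP (250 mU/mL) in HBSS. 15 min preincubation plus 30 min after DTT, room temperature. Ex/Em 525/598 nm; 4-parameter Hill fit against DMSO and 10 uM DA3003.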
Assay [3] is described as follows: Quantitative High-Throughput drug screen in 47 multiple myeloma cell lines against the NCATS MIPE library collection: FR4_PLB cell viability assay (AID 1918924; further: nearly all actives have a fitted effect of over 35% in size; further: potency means the concentration at half of the fitted maximal effect). Summed up: (§1)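 Steps: seed 500 cells per well; pin-transfer MIPE 4.0 library; incubate 48 h at 37C, 5% CO2, humidified; add CellTiter-Glo, 5 min room temperature; read luminescence.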
Assay [4] can be described thus: Quantitative High-Throughput drug screen in 47 multiple myeloma cell lines against the NCATS MIPE library collection: EJM_DSMZ cell viability assay (AID 1918926; further: nearly all actives have a fitted effect of over 30% in size; further: potency means the concentration at half of the fitted maximal effect). Summed up: (§2)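 CellTiter-Glo luminescence (ATP) after 48 h compound exposure, 37C/5% CO2; 500 cells/well; MIPE 4.0 approved/investigational drugs pinned in; DMSO = 100%, media only = 0% viability.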
The nature of assay [5]: Quantitative High-Throughput drug screen in 47 multiple myeloma cell lines against the NCATS MIPE library collection: AMO1_DSMZ cell viability assay (AID 1918927; further: nearly all actives have a fitted effect of over 30% in size; further: potency means the concentration at half of the fitted maximal effect). Summed up: as §2
Assay [6] in a line: Quantitative High-Throughput drug screen in 47 multiple myeloma cell lines against the NCATS MIPE library collection: ARP1_JJKsccF8 cell viability assay (AID 1918928; further: nearly all actives have a fitted effect of over 40% in size; further: potency means the concentration at half of the fitted maximal effect). In outline:
(§3)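 Cell viability inhibition in this qHTS is measured via ATP content (CellTiter-Glo) after 48 h drug exposure at 37 °C. Wells hold 500 cells; DMSO-treated wells define 100% and medium-only wells 0%.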

Assay [7] is described as follows: Quantitative High-Throughput drug screen in 47 multiple myeloma cell lines against the NCATS MIPE library collection: ARD_JJKsccE7 cell viability assay (AID 1918929; further: potency means the concentration at half of the fitted maximal effect). Summed up:
as §2

Assay [8] in a line: Quantitative High-Throughput drug screen in 47 multiple myeloma cell lines against the NCATS MIPE library collection: KMM1_JCRB cell viability assay (AID 1918960). Further: nearly all actives have a fitted effect of over 30% in size. Further: potency means the concentration at half of the fitted maximal effect. Summed up:
as §3

The nature of assay [9]: Quantitative High-Throughput drug screen in 47 multiple myeloma cell lines against the NCATS MIPE library collection: KHM11_PLB cell viability assay (AID 1918962). Further: nearly all actives have a fitted effect of over 35% in size. Further: potency means the concentration at half of the fitted maximal effect. Summed up:
as §1

The nature of assay [10]: Quantitative High-Throughput drug screen in 47 multiple myeloma cell lines against the NCATS MIPE library collection: JIM3_ECACC cell viability assay (AID 1918963; further: nearly all actives have a fitted effect of over 35% in size; further: potency means the concentration at half of the fitted maximal effect). Summed up:
as §1

Assay [11] in a line: Quantitative High-Throughput drug screen in 47 multiple myeloma cell lines against the NCATS MIPE library collection: H1112_PLB cell viability assay (AID 1918967; further: nearly all actives have a fitted effect of over 30% in size; further: potency means the concentration at half of the fitted maximal effect). In outline:
as §2

The nature of assay [12]: Quantitative High-Throughput drug screen in 47 multiple myeloma cell lines against the NCATS MIPE library collection: Delta47_JCRB cell viability assay (AID 1918925; further: nearly all actives have a fitted effect of over 45% in size; further: potency means the concentration at half of the fitted maximal effect). Summed up:
as §2

A short description of assay [13]: Quantitative High-Throughput drug screen in 47 multiple myeloma cell lines against the NCATS MIPE library collection: KMS27_JCRB cell viability assay (AID 1918970). Further: nearly all actives have a fitted effect of over 30% in size. Further: potency means the concentration at half of the fitted maximal effect. Summed up: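 ATP-based viability (CellTiter-Glo luminescence) is measured in cells treated 48 h with approved and investigational drugs at 37 °C. Controls are DMSO-only wells for full viability and media-only wells for none.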

Assay [14] can be described thus: Quantitative High-Throughput drug screen in 47 multiple myeloma cell lines against the NCATS MIPE library collection: Karpas620_DSMZ cell viability assay (AID 1918959). Further: nearly all actives have a fitted effect of over 30% in size. Further: potency means the concentration at half of the fitted maximal effect. In outline: as §1
Assay [15] in a line: Quantitative High-Throughput drug screen in 47 multiple myeloma cell lines against the NCATS MIPE library collection: Karpas417_ECACC cell viability assay (AID 1918961). Further: potency means the concentration at half of the fitted maximal effect. The following applies: Karpas417 myeloma viability, CellTiter-Glo ATP luminescence, 48 h; viability (% of DMSO): at 45.8 µM (top of the series). In outline:
as §2
In general terms: In ATP-based viability assays light output follows the ATP content of the culture.

A short description of assay [16]: Quantitative High-Throughput drug screen in 47 multiple myeloma cell lines against the NCATS MIPE library collection: JIM1_ECACC cell viability assay (AID 1918964; further: potency means the concentration at half of the fitted maximal effect). Summed up: as §2
Assay [17] is described as follows: Quantitative High-Throughput drug screen in 47 multiple myeloma cell lines against the NCATS MIPE library collection: INA6_PLB cell viability assay (AID 1918965; further: nearly all actives have a fitted effect of over 55% in size; further: potency means the concentration at half of the fitted maximal effect). Summed up:
as §2

The nature of assay [18]: Quantitative High-Throughput drug screen in 47 multiple myeloma cell lines against the NCATS MIPE library collection: Karpas25_ECACC cell viability assay (AID 1918968; further: nearly all actives have a fitted effect of over 35% in size; further: potency means the concentration at half of the fitted maximal effect). Summed up: as §2
Assay [19] is described as follows: Quantitative High-Throughput drug screen in 47 multiple myeloma cell lines against the NCATS MIPE library collection: JJN3_DSMZ cell viability assay (AID 1918966; further: nearly all actives have a fitted effect of over 50% in size; further: potency means the concentration at half of the fitted maximal effect). Summed up: as §2

Take `O=C(CCN1CCN(C(=O)OCc2cc(Cl)cc(Cl)c2)CC1)c1ccc2[nH]c(=O)oc2c1`: the Potency result in [1], in assay [3], in assay [4], in assay [6], in assay [8] and in assay [10] was “inactive” throughout. The Potency result in assay [11] is “inactive”. The compound was classed as inactive in [2]. The figures for the Potency in assay [5], in assay [7] and in assay [9] were 1.18 µM (active), 0.0166 µM (active) and 2.64 µM (active), respectively.

Turning to `COc1ccc2c(Oc3ccc(NC(=O)c4c(C)n(CC(C)(C)O)n(-c5ccccc5)c4=O)cc3F)ccnc2c1`, the Potency result in [1] was “inactive”. The compound was called inactive in [2]. The Potency was 26.4 µM (active) in [3]; 23.5 µM (active) in assay [12]; 20.9 µM (active) in assay [7]; 20.9 µM (active) in [11]; 20.9 µM (active) in assay [13].

For `COc1cc2nc(-c3ccc(N4CCN(C)CC4)cc3)nc(NCCN3CCOCC3)c2cc1OC`, the Potency entry in assay [1] is “inactive”. Moreover, the Potency is 0.0296 µM (active) in assay [3]; 0.148 µM (active) in [12]; 0.0264 µM (active) in assay [4]; 0.148 µM (active) in [5]; 0.059 µM (active) in [6]; 0.296 µM (active) in [7]. Also, the Potency in [14] is 0.118 µM (active); in assay [8] it was 0.0469 µM (active); in [15], 0.0166 µM (active); in assay [10] it was 0.148 µM (active); in assay [16], 0.166 µM (active); in assay [17], 0.0372 µM (active). Also, the Potency in assay [11] is 1.48 µM (active); in assay [18] it was 0.0105 µM (active); in assay [13], 0.0332 µM (active).

`O=c1[nH]cnc2c1ncn2[C@H]1CC[C@@H](CO)O1`: the Potency result in assay [1], in [3], in assay [4], in assay [5], in [6] and in assay [14] was “inactive” in each case. Further, the Potency entry in [8], in assay [9], in assay [10], in [16] and in assay [11] was “inactive” in each case. Further, in assay [2], the compound was called inactive.

Regarding `CO[C@H]1C=CO[C@@]2(C)Oc3c(C)c(O)c4c(O)c(c5c(c4c3C2=O)NC2(CCN(CC(C)C)CC2)N=5)=NC(=O)C(C)=CC=C[C@H](C)[C@H](O)[C@@H](C)[C@@H](O)[C@@H](C)[C@H](OC(C)=O)[C@H]1C`, the Potency entry in assay [1], in assay [12], in assay [8], in assay [10], in [16] and in assay [11] was “inactive” throughout. In addition, the result in [2] was inactive. Also, in assay [18], the Potency was 16.6 µM (active).

In the case of `CNC(=O)c1ccc2cc(C3(O)CCn4cncc43)ccc2c1` (stereo not drawn), the Potency entry in assay [1], in assay [3], in [12], in assay [4], in assay [6] and in [7] was “inactive” throughout. Further, the Potency entry in assay [8], in [9], in assay [10], in assay [16], in assay [19] and in assay [11] was “inactive” in each case. In addition, in [2], the outcome was inactive.

In the case of `CS(=O)(=O)N(Cc1ccco1)CC(O)Cn1c2ccccc2c2ccccc21` (stereo not drawn), the Potency result in assay [1], in assay [3], in assay [6], in assay [16], in assay [11] and in [13] was “inactive” in each case. In assay [2], the compound was classed as inactive. Also, the Potency was 14.8 µM (active) in assay [10], 18.7 µM (active) in assay [17] and 6.62 µM (active) in assay [18].

Consider `NC(=O)c1cccc2[nH]c(-c3ccc([C@H]4CCCN4)cc3F)nc12`, for which the Potency result in assay [1], in assay [3] and in assay [4] was “inactive” in each case. Further, in assay [2], the result was inactive. Moreover, the figures for the Potency in [10], in assay [17] and in [13] were 14.8 µM (active), 14.8 µM (active) and 23.5 µM (active), respectively.

Consider `COCCOc1nc(-c2ccc(Cl)c(Cl)c2)n(-c2ccc(NC(=O)CCl)cc2)n1`, for which the Potency result in [1] was “inactive”. For the same compound, in assay [2], the compound was called inactive. The Potency was 9.35 µM (active) in [12]; 16.6 µM (active) in assay [5]; 23.5 µM (active) in [6]; 16.6 µM (active) in assay [7]; 14.8 µM (active) in assay [8]; 14.8 µM (active) in assay [16]. The Potency in assay [17] is 11.8 µM (active); in [19] it was 23.5 µM (active); in [11], 14.8 µM (active); in [18] it was 5.26 µM (active); in assay [13], 16.6 µM (active).

For the compound `CC(C)C(=O)Oc1ccc(CO)cc1[C@H](CCN(C(C)C)C(C)C)c1ccccc1`, the Potency entry in assay [1], in assay [4], in assay [5], in assay [6], in [7] and in [14] was “inactive” each time. For the same compound, the Potency entry in assay [8], in assay [16], in assay [11], in assay [18] and in [13] was “inactive” in each case. Further, the outcome in [2] was inactive.

Take `COc1ccc2cc(-c3nc(-c4ccc(S(C)=O)cc4)[nH]c3-c3ccncc3)ccc2c1` (stereo not drawn): in [1], the Potency result is “inactive”. Moreover, the call in assay [2] was inactive. For the same compound, the Potency in assay [12] was 16.6 µM (active); in assay [8], 23.5 µM (active); in assay [10], 23.5 µM (active); in assay [17] it was 14.8 µM (active); in assay [18], 26.4 µM (active).

With `Cc1cccc(Nc2nc(-c3ccncc3)cs2)c1`, the Potency entry in assay [1] is “inactive”. The compound was classed as inactive in assay [2]. Also, the Potency in assay [3] was 18.7 µM (active); in assay [12], 18.7 µM (active); in [5], 11.8 µM (active); in [8], 23.5 µM (active); in [10] it was 20.9 µM (active); in [11], 18.7 µM (active). Also, the Potency in assay [13] is 18.7 µM (active).

Take `NC(=O)c1ccc2nc(-c3ccc(Oc4ccc(Cl)cc4)cc3)[nH]c2c1`: the Potency result in assay [1], in assay [4] and in [11] was “inactive” in each case. In addition, the call in assay [2] was inactive. In addition, the Potency was 0.166 µM (active) in [3]; 0.0264 µM (active) in [12]; 1.48 µM (active) in [5]; 5.9 µM (active) in assay [7]; 0.469 µM (active) in assay [8]; 0.0083 µM (active) in assay [9]. Besides, the Potency in assay [18] is 4.69 µM (active).

With `O=C(NC1CCOCC1)c1ccc(-c2cc(-c3cn[nH]c3-c3ccccn3)ccn2)cc1`, the Potency entry in assay [1], in assay [3], in assay [4], in assay [6], in assay [14] and in assay [17] was “inactive” in each case. In addition, the Potency entry in assay [11] and in assay [13] was “inactive” each time. For the same compound, in [2], the compound was classed as inactive. Besides, the Potency in assay [7] was 0.0296 µM (active).

For the compound `COc1ccc2c(Oc3ccc(NC(=O)c4c(C)n(CC(C)(C)O)n(-c5ccccc5)c4=O)nc3)ccnc2c1`, the Potency result in assay [1], in assay [14], in assay [10], in [16], in assay [11] and in assay [13] was “inactive” in each case. Also, the Potency in assay [3] was 20.9 µM (active).
